# Pf Dd2 inh = Plasmodium falciparum Dd2 growth inhibition; P. falciparum Dd2 growth, SYBR Green, 72 h; Potency, µM (top dose mostly 28.9 µM), most hits filed as inhibitors; 4.3% of 120,000 active; active = well fitted inhibition curve with a large enough effect; also: nearly all actives have a fitted effect of over 65% in size
#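 Infected erythrocytes (Dd2, 0.3% parasitemia, 2.5% hematocrit final) are added to compound in RPMI-1640/Albumax II medium, grown 72 h at 37C in low oxygen, then lysed with saponin/Triton-X containing SYBR Green and read by fluorescence.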
# Hits are given with their value; i = inactive; [ ] = dose if it differs, or a comment. Only a selection was taken, and hits are over-represented in it overall.
SMILES,Pf Dd2 inh
COc1cccc(CN2CCC3(CC2)CC(c2cccnc2)=NO3)c1,i
O=C1OCCN1C1CCN(Cc2ccc(F)cc2)CC1,i
C=Cc1ccc(Cn2c(C(=O)O)c(CNCCc3ccco3)c3ccc(C)cc32)cc1,i
CCc1nc2c(c(-c3ccc(Cl)cc3)n1)CN(Cc1cccc(OC)c1)CC2,10µM
Cc1cc(CN2CCC3(CC2)CCN(C(=O)c2ccccn2)CC3CO)on1 (stereo not given),i
CCCCN(CCCC)CCNC(=O)c1cc(-c2cccnc2)nc2ccc(S(=O)(=O)N3CCC(C)CC3)cc12,i
COc1ccc(-c2cc(C(=O)NC3CCNCC3)c3c(C)nn(-c4ccccc4)c3n2)cc1,11µM
CCCCSc1nc(-c2cccc(OC)c2)nc2c1Cc1c(CO)cnc(C)c1O2,i
Cc1ccc2c(CC(=O)N3CCOc4ccc(CN5CCOCC5)cc4C3)cc(=O)oc2c1,i
CNC(=O)C1CCCN(S(=O)(=O)c2ccccc2)CCC(=O)NCC1 (stereo not given),i
Cc1cccc(-c2cccc(NC(=O)C3CCCN(Cc4cnc(C)nc4)C3)c2)c1 (stereo not given),i
c1ccc2ncc(CNC[C@H]3COCc4nc5ccccc5n43)cc2c1,i
CC(=O)Nc1nc2n(n1)C(c1ccc(F)cc1)C=C(c1ccc(Cl)cc1)N2 (stereo not given),10µM
CC1=C(C(=O)OC(C)C)C(c2ccccc2F)N2C(CC(=O)N3CCCC3)=CSC2=N1 (stereo not given),i
COCCCNC(=O)N1CCC2(CC1)CN(Cc1ccc(OC)cc1)C2=O,i
COc1ccc(C(=O)N[C@@H]2CCC[C@@H]2C(=O)NCCCN2CCCc3ccccc32)cc1,11.2µM
CCOC(=O)C1=C(C)N=C2SCCC(=O)N2C1c1ccc(OCc2ccccc2)cc1 (stereo not given),i
CN(CC1CCOCC1)C(=O)NC1CCCC1,i
CCc1ccc(-c2cn3c(n2)sc2cc(C(=O)NC4CCCCC4)ccc23)cc1,i
CN1C(=O)C(CC(=O)NC2CCCCC2)Sc2ncccc21 (stereo not given),i
Cc1cccc(-c2nc3c4ccccc4nc(NCc4ccc(Cl)cc4)n3n2)c1,i
COC(=O)[C@@H]1Cc2c([nH]c3ccccc23)[C@H]2C[C@@H](NCCN3CCOCC3)C[C@@H](c3ccc(C(F)(F)F)cc3)N21,8.9µM
CCOC(=O)c1c(NC(=O)c2ccccc2OCC)sc2c1CCC(CC)C2 (stereo not given),i
Cc1cnc(CCNC(=O)c2ccc(C#N)cc2)n1C1CCC1,i
CNC(=O)N1C[C@@H](Oc2ccccc2)C[C@H]1C(=O)N1CCOCC1,i
SMILES,Pf Dd2 inh
COc1ccc2c(c1)nc1n2[C@@H](CN(Cc2nccs2)Cc2nccs2)COC1,i
CCOC(=O)C1CCN(C(=O)c2ccc3c(c2)sc2nc(-c4ccc(OCC)cc4)cn23)CC1,8.9µM
COc1ccc2nc([C@H]3CCN(C4CCN(C(C)=O)CC4)C3)[nH]c2c1,i
Cn1nccc1C(=O)N1CCC2(CCCCO2)CC1,i
COc1cc(NC(=O)c2cnc(-c3ccc(C)cc3)nc2-c2ccncc2)cc(OC)c1,i
CCc1ccc(CN2CC3ON=C(C(=O)O)C3C2)cc1 (stereo not given),i
CN1C[C@@H](NC(=O)C2CC2)C[C@H]1c1nc(-c2ccncc2)no1,i
O=C(O)c1ccc(C2CCCN(C(=O)CCCn3cncn3)C2)cc1 (stereo not given),i
CC(C)c1nc2c(c(-c3ccc(O)cc3)n1)CCN(Cc1ccc(C(F)(F)F)cc1)CC2,1.78µM
COCCNc1cc(-c2noc([C@@H]3CCCN3Cc3ccccn3)n2)ccn1,i
O=C(c1ccc(F)cc1)N1CC[C@H]2COC(=O)N2c2cc(F)ccc2C1,i
COc1cc(CNC2CCCCC2)ccc1OCC(O)CN1CCSCC1 (stereo not given),i
O=C(c1cccs1)C1CCCN(Cc2nc(CCc3ccccc3)no2)C1 (stereo not given),i
Cc1ccc(F)cc1CN1CCOc2cc([S+](N)(=O)[O-])ccc2C1,i
CCCN1C(=O)C(CC(=O)N2CCOCC2)Sc2ncccc21 (stereo not given),i
COc1ccc(C2NC(=O)N(CC(=O)NC(C)C)C3=C2C(=O)OC3)cc1 (stereo not given),i
CCCn1cc(CNC(=O)c2cc3c(s2)CCC(C)C3)cn1 (stereo not given),i
CN1CCC2(CCC1=O)CN(S(=O)(=O)c1cn(C)cn1)CCN2C (stereo not given),i
CC(C)N1C(=O)C2(CCCCC2)C1C(=O)N1CCN(c2ccccc2)CC1 (stereo not given),i
CCCNC(=O)CC(c1ccc(OC)c(OC)c1)c1c[nH]c2c(CC)cccc12 (stereo not given),i

# Screening results: PubChem, National Center for Advancing Translational Sciences (NCATS)
